We go through 19 compounds from PubChem BioAssay.

In assay [1] the test system is PRMT1 (protein arginine N-methyltransferase 1). In words: small molecules binding arginine methyltransferase PRMT1 – biochemical, small-molecule microarray, 635 nm fluorescence, primary screen (AID 1088).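 Further: binding of Prmt1 protein to compounds spotted on small-molecule microarray slides.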 Particulars: higher = more signal.
The nature of assay [2]: growth effects on S. cerevisiae YJM789 – YJM789 clinical isolate, OD600, 24 h, basal, primary screen (AID 1089).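 Further: growth of clinical yeast isolate S. cerevisiae YJM 789 seeded 1000 cells per well; test concentration not given here.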 Conditions: higher = more signal, called active from +8 up or from −8 down.
Assay [3] can be described thus: S. pombe growth modifiers, basal conditions – strain 972, OD600, 24 h, no modulator, primary screen (AID 1090).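 Further: basal condition with compound alone and no growth modifier present; test concentration not given here.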 Particulars: S. pombe 972 growth, higher = more signal, called active from +8 up or from −8 down.
A short description of assay [4]: budding yeast growth modifiers under rapamycin – strain BY4716, OD600, 96 h, primary screen (AID 1091). Further: test concentration not given here. Particulars: S. cerevisiae BY4716 + rapamycin, higher = more signal, called active from +8 up or from −8 down.
The target in assay [5] is Torsin-1A-interacting protein 2 (Homo sapiens) (UniProt Q8NFQ8). Kind of assay: small molecules binding lysate-expressed LULL1 – cell lysate, human LULL1 lysate, 635/667 nm fluorescence, primary screen (AID 1092).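 Further: probe is lysate of COS7 cells overexpressing human LULL1; score merges per-feature 667 nm fluorescence with signal-to-noise.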 Conditions: small-molecule microarray, hLULL1 lysate binding, 635 nm fluorescence; higher = more signal.
Torsin-1A-interacting protein 2 (Homo sapiens), sequence (Q8NFQ8 whole entry, looked up): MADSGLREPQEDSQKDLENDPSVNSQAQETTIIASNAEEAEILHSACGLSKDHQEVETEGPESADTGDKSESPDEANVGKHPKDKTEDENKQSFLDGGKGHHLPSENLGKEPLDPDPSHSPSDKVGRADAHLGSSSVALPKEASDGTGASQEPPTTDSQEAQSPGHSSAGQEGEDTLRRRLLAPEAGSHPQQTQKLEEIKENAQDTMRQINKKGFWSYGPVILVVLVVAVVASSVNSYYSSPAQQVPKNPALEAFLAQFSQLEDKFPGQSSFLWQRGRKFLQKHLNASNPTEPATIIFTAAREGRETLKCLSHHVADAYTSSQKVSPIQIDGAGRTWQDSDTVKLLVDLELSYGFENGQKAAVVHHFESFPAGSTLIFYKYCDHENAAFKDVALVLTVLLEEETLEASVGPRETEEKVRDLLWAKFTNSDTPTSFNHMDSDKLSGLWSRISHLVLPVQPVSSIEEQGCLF
Assay [6] in a line: optical density change of DRC41 E. coli – strain DRC41, OD650, 24 h, E. coli filamentation project, primary screen (AID 1093).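 Further: MC1000 strain lacking acrAB efflux and sulA so SOS filamentation is blocked; test concentration not given here.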 Conditions: E. coli DRC41 growth, higher = more signal, called active from +8 up or from −8 down.
Assay [7] in a line: probe aLefty2 binding to arrayed compounds – biochemical, biotinylated probe, 635/667 nm fluorescence, primary screen (AID 1094).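 Further: score merges spot fluorescence near 667 nm with spot signal-to-noise ratio.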 Particulars: small-molecule microarray, higher = more signal.
The test system of assay [8] is Noggin (protein binding on small-molecule microarray). Kind of assay: small molecules binding Noggin protein – biochemical, 635/667 nm fluorescence, primary screen (AID 1095).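 Further: score merges 667 nm feature fluorescence with signal to noise over triplicate slides.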 Particulars: 635 nm fluorescence, higher = more signal.
For assay [9], the target named is Neurogenic locus notch homolog protein 3 (Homo sapiens) (UniProt Q9UM47). In words: small molecules binding NOTCH3 protein – biochemical, 635/667 nm fluorescence, primary screen (AID 1096). Conditions: small-molecule microarray, 635 nm fluorescence, higher = more signal.
Neurogenic locus notch homolog protein 3 (Homo sapiens), sequence (Q9UM47 whole entry, looked up): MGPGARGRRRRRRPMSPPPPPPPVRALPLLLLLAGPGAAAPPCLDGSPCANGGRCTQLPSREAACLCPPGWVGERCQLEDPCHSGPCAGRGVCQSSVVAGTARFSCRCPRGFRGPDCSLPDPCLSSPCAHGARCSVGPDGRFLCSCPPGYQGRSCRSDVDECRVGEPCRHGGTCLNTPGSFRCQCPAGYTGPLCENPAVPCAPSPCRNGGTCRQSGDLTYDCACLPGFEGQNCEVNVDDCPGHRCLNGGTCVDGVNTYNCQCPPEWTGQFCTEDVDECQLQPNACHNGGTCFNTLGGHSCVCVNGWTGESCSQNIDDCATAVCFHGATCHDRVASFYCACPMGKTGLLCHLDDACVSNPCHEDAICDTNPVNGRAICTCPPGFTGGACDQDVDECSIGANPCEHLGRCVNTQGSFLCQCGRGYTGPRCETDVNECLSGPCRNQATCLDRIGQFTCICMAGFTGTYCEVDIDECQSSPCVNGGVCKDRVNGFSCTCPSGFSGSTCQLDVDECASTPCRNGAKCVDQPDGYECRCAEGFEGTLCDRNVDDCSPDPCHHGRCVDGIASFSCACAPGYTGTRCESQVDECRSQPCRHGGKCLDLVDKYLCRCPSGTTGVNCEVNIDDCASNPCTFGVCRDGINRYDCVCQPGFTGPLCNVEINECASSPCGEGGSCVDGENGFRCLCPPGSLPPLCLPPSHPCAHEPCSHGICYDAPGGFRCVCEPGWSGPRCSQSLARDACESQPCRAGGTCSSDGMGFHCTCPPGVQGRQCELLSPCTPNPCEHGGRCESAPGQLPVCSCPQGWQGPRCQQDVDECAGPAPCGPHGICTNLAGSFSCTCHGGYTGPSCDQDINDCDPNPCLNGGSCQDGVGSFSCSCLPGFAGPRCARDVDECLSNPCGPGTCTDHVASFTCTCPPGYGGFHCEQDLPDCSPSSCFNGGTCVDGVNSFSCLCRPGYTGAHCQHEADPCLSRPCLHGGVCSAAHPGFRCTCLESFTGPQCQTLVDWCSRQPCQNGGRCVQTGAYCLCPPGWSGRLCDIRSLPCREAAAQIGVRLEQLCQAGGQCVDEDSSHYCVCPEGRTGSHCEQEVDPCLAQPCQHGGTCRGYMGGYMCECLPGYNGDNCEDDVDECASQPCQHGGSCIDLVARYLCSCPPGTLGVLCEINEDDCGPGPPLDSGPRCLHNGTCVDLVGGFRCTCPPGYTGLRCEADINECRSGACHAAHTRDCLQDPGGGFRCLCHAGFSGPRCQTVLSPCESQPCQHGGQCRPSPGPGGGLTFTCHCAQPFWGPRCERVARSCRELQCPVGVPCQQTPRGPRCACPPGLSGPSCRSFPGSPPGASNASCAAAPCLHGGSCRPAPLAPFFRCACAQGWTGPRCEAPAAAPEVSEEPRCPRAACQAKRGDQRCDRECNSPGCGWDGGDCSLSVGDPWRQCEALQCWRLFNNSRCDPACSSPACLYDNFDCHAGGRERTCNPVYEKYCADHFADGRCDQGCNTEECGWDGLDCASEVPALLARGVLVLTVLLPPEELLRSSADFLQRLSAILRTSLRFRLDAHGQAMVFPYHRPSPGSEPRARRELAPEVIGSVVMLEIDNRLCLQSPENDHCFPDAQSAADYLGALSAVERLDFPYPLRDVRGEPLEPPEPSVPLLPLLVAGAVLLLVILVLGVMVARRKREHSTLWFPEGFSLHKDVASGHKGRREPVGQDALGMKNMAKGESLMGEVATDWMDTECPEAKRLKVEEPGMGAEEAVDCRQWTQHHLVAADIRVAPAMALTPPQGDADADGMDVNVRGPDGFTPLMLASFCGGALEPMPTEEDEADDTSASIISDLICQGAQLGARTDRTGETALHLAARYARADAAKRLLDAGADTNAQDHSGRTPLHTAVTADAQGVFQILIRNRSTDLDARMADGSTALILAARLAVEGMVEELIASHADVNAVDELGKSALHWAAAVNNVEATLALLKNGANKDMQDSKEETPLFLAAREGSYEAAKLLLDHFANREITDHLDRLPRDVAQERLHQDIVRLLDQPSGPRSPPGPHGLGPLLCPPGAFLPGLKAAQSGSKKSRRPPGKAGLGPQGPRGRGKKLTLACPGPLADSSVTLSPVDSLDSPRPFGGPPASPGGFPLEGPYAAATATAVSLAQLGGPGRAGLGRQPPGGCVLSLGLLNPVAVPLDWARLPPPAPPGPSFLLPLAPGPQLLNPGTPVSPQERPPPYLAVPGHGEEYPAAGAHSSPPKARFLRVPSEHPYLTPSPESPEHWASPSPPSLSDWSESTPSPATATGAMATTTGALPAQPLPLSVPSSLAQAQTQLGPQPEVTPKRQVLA
A short description of assay [10]: probe aEGFR binding to arrayed compounds – biochemical, biotinylated probe, 635/667 nm fluorescence, primary screen (AID 1097).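 Further: probe is a biotinylated anti-EGFR antibody binding compounds printed on slides; score combines fluorescence near 667 nm and signal to noise of each spot.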 Conditions: small-molecule microarray, higher = more signal.

Structures are written as SMILES. Calls of active or inactive are those of the source.

Consider `CCCNC(=O)[C@@H]1c2ccccc2C(=O)N(CC23CC4CC(CC(C4)C2)C3)[C@H]1c1ccc(CO)cc1`, for which the composite z-score was found to be 1.44 in assay [1]; 2.79 in assay [5]; 0.267 in assay [7]; 0.406 in assay [8]; 1.1 in assay [9]; 0.167 in assay [10]. The z-score in [2] was -0.449 (inactive); in assay [3], -1.63 (inactive); in assay [4] it was 0.835 (inactive); in [6], -0.693 (inactive).
As for `CC(C)C(CO)N1C(=O)[C@@H]2[C@H]3C(=O)OCC=C[C@H]3OC23C=CCN(Cn2nnc4ccccc42)C(=O)[C@@H]13` (stereo not given in full), the composite z-score in assay [1] is -0.0697; in assay [5], 0.704; in assay [7], -0.262; in [8], -2.09; in [9], -0.254; in [10], -0.2. The z-score is 1.14 (inactive) in assay [2], 1.13 (inactive) in assay [3], 0.779 (inactive) in assay [4] and 0.701 (inactive) in assay [6].
As for `COc1ccc([Si](C)(C)[C@H]2[C@H](CCn3cc(CCO)nn3)O[C@@]3(C(=O)N(Cc4cccc(N5C(=O)c6cccc7cccc5c67)c4)c4ccccc43)[C@@H]2C)cc1`, the composite z-score was 1.46 in [1]; 2.2 in assay [5]; -0.288 in assay [7]; 1.03 in [8]; 0.79 in assay [9]; -0.142 in [10]. In addition, the z-score is 0.502 (inactive) in [2], 0.903 (inactive) in [3], 27.7 (active) in assay [4] and 0.921 (inactive) in [6].
For `COC(=O)[C@@]1(Cc2ccccc2N=[N+]=[N-])N=C(c2ccc(OCCCO)cc2)O[C@H]1c1ccccc1`, the composite z-score is 1.14 in assay [1]; 1.21 in assay [5]; -0.0654 in assay [7]; 0.314 in assay [8]; 0.94 in assay [9]; -0.115 in assay [10]. The z-score in assay [2] is -0.0982 (inactive); in [3], -3 (inactive); in assay [4] it was 23 (active); in assay [6], 0.0111 (inactive).
For `O=C1O[C@@H](c2ccccc2)[C@@H](c2ccccc2)N2[C@@H](c3ccc(O)cc3)[C@]3(C(=O)Nc4ccc(C#CC5(O)CCCCCC5)cc43)[C@@H](C(=O)N3CCN(c4ncccn4)CC3)[C@H]12`, the composite z-score in assay [1] was 1.34; in assay [5], 2.75; in [7] it was -0.114; in [8] it was 0.864; in assay [9] it was 0.886; in assay [10] it was -0.0399. Further, the z-score was 0.979 (inactive) in assay [2], 0.37 (inactive) in [3], 0.924 (inactive) in assay [4] and 1.52 (inactive) in [6].
`CCOC(=O)C[C@H]1[C@H](OC(=O)Cc2ccc3c(c2)OCO3)[C@@H](NC(=O)c2ccccc2)c2cc(OCCCO)ccc2N1C(=O)c1ccccc1`: the composite z-score is 0.267 in assay [1]; 1.27 in assay [5]; -0.166 in [7]; 0.53 in assay [8]; 0.713 in assay [9]; -0.125 in assay [10]. Besides, the z-score in [2] was -0.0172 (inactive); in [3], -0.462 (inactive); in assay [4], 0.205 (inactive); in [6] it was 1.48 (inactive).
Consider `COCCOC(=O)N1C(=O)[C@@]2(c3cc(C#CCNC(N)=O)ccc31)[C@H](C(N)=O)[C@H]1C(=O)O[C@H](c3ccccc3)[C@H](c3ccccc3)N1[C@@H]2c1ccc(OCCO)cc1`, for which the composite z-score was 1.55 in [1]; 1.53 in assay [5]; -0.0054 in assay [7]; 1.23 in [8]; 1.07 in [9]; -0.0085 in assay [10]. In addition, the z-score in assay [2] is 0.517 (inactive); in assay [3], 0.0121 (inactive); in assay [4], 1.98 (inactive); in [6], -0.27 (inactive).
In the case of `COc1cc(C(O)C2C=CC3C(=O)N(C)C(=O)C3N2NC(=O)OC(C)(C)C)cc(OC)c1OC` (stereo not given), the composite z-score in assay [1] was 1.09; in assay [5], 3.16; in assay [7], 0.604; in assay [8] it was -0.23; in assay [9] it was 0.697; in assay [10], 0.561. Moreover, the z-score is 0.61 (inactive) in assay [2], 2 (inactive) in assay [3], 1.15 (inactive) in assay [4] and -1.34 (inactive) in assay [6].
Regarding `COCCOC(=O)N1C(=O)[C@@]2(c3ccccc31)[C@H](c1ccc(OCCO)cc1)N1[C@H](c3ccccc3)[C@H](c3ccccc3)OC(=O)[C@H]1[C@@H]2C(=O)NC[C@H](O)c1ccccc1`, the composite z-score was 1.53 in [1]; 3.09 in assay [5]; 0.187 in [7]; 1.19 in assay [8]; 1.04 in assay [9]; -0.0759 in [10]. In addition, the z-score in assay [2] was 2.2 (inactive); in [3] it was 0.892 (inactive); in assay [4], 6.77 (inactive); in assay [6] it was -0.0625 (inactive).
`N#Cc1ccc(NN2C(C(O)c3ccco3)C=CC3C(=O)N(c4ccccc4)C(=O)C32)cc1` (stereo not given): the composite z-score in assay [1] was 0.327; in assay [5] it was 2.41; in assay [7], 0.0815; in assay [8] it was -0.0593; in assay [9], 0.591; in [10], -0.0411. Besides, the z-score in [2] was 0.0011 (inactive); in [3] it was 0.376 (inactive); in assay [4], 1.7 (inactive); in assay [6], -3.5 (inactive).
With `COC(=O)[C@@]1(Cc2ccc(OC)cc2)[C@H]2c3cc(C(=O)N4CCCC4)n(CCF)c3C[C@H]2CN1C(=O)c1ccccc1`, the composite z-score is 0.669 in assay [1]; 3.56 in assay [5]; 1.64 in [7]; -0.183 in assay [8]; 1.12 in assay [9]; 1.37 in assay [10]. Besides, the z-score is 0.366 (inactive) in [2], 1.13 (inactive) in [3], 0.4 (inactive) in assay [4] and -1.09 (inactive) in [6].
Consider `COCCCNC(=O)[C@]1(CCS(=O)(=O)c2ccccc2)N=C(c2ccc(OCCCO)cc2)O[C@@H]1c1ccccc1`, for which the composite z-score came to 1.54 in [1]; 3.74 in assay [5]; 0.255 in assay [7]; 0.712 in [8]; 1.11 in [9]; 0.141 in [10]. Besides, the z-score was -0.575 (inactive) in [2], 0.127 (inactive) in [3], 0.0389 (inactive) in assay [4] and 0.697 (inactive) in assay [6].
On to `C[N+](C)(C)CCCCCCNC(=O)[C@H]1C[C@H]2C(=O)N3CCC[C@H]3C(=O)N2[C@H]1c1cccc(OCCO)c1`, for which the composite z-score in assay [1] worked out at 1.3; in assay [5], 3.24; in assay [7] it was 0.05; in assay [8] it was 0.666; in [9], 1.08; in [10], 0.153. Moreover, the z-score in assay [2] is -0.811 (inactive); in assay [3], -0.486 (inactive); in [4], 0.0309 (inactive); in assay [6], -0.64 (inactive).
In the case of `COc1ccc([Si](C)(C)[C@@H]2[C@@H](CCO)O[C@]3(C(=O)N(Cc4ccccc4)c4ccc(N5C(=O)COc6ccccc65)cc43)[C@H]2C)cc1`, the composite z-score in assay [1] was 1.39; in [5], 1.74; in assay [7] it was -0.0511; in [8], 1.09; in assay [9], 0.624; in assay [10] it was -0.187. Besides, the z-score in [2] was 1.56 (inactive); in assay [3] it was 0.504 (inactive); in [4], 9.67 (active); in [6], 2.61 (inactive).
On to `[N-]=[N+]=Nc1ccccc1C[C@]1(C(=O)NCCN2CCOCC2)N=C(c2ccc(OCCCO)cc2)O[C@H]1c1ccccc1N=[N+]=[N-]`, for which the composite z-score in assay [1] worked out at 1.55; in assay [5] it was 3.37; in assay [7], 0.491; in assay [8], 0.708; in [9] it was 1.03; in assay [10] it was 0.542. In addition, the z-score was -2.65 (inactive) in assay [2], -4.92 (inactive) in assay [3], -0.821 (inactive) in [4] and 0.683 (inactive) in assay [6].
Turning to `CN(C)C(=O)[C@@]1(CCC(=O)OC(C)(C)C)COC(c2ccc(OCCCO)cc2)=N1`, the composite z-score is 1.32 in assay [1]; 3.78 in assay [5]; 0.112 in [7]; 0.74 in [8]; 0.0673 in [9]; -0.122 in assay [10]. The z-score is -0.321 (inactive) in assay [2], -0.369 (inactive) in assay [3], -0.501 (inactive) in [4] and 0.771 (inactive) in [6].
For `COc1ccc(CCNC(=O)[C@@H]2c3ccccc3C(=O)N(Cc3ccccc3C(F)(F)F)[C@H]2c2ccc(CO)cc2)cc1`, the composite z-score was 0.77 in assay [1]; 2.92 in assay [5]; 0.0258 in assay [7]; -0.185 in assay [8]; -0.0818 in assay [9]; -0.216 in assay [10]. In addition, the z-score in assay [2] was -0.0666 (inactive); in assay [3], 0.057 (inactive); in assay [4], -0.0429 (inactive); in assay [6], 0.415 (inactive).
As to `O=C1OCCC=C[C@H]2OC34C=CCN(Cn5nnc6ccccc65)C(=O)[C@H]3N(CCCCCO)C(=O)[C@@H]4C12` (stereo not given in full), the composite z-score in [1] is -0.285; in assay [5], 1.43; in assay [7] it was -0.0674; in [8], -0.825; in assay [9], -0.135; in assay [10] it was -0.2. The z-score is -0.0057 (inactive) in assay [2], -0.439 (inactive) in [3], -0.506 (inactive) in assay [4] and 0.141 (inactive) in assay [6].
`Cc1ccc(S[C@]2(C(=O)O)CC(=O)N(C3CCCCC3)[C@@H]2c2ccc(CO)cc2)cc1`: the composite z-score was 1.42 in assay [1]; 2.82 in assay [5]; -0.132 in [7]; 0.243 in [8]; 0.233 in assay [9]; 0.0346 in assay [10]. For the same compound, the z-score is 0.316 (inactive) in assay [2], 0.222 (inactive) in assay [3], 9.82 (active) in assay [4] and 0.999 (inactive) in assay [6].
